{"source": "the supplement of paper PMC8728848", "binders": {"B1": {"name": "SAG3 (Toxoplasma gondii), Q9BJ39 (protein)", "chain": "MQLWRRRAAGPASLGRQSLPLGCFFAAFGLCVLSAILGTGERGLFVAAGNSRRKITYFGTLTQKAPNWYRCSSTRAKEEVVGHVTLNKEHPDMTIECVDDGLGGEFLPLEGARSSYPRVCHIDAKDQDDCERNRGFLTDYIPGAKQYWYKIEKVEQNGEQSVLYKFTVPWILLPPAKQRYKVGCRYPNHEYCFVEVTVEPTPPMVEGKRVTCGYSESGPVNLEVDLSKNANFIEIRCGEQHHPQPSTYTLQYCSGDSVDPQKCSPQSLTNIFYDYSSSWWKGKLNGPDGATLTIPPGGFPEEDKSFLVGCSLTVDGPPFCNVKVRVAGNPRKWERGGGGHPGSGGLQPGTDGETQAGTGSSAGASSRMASVALAFLLGLLVHVAA"}}, "assay_in_all_cases": "glycan array binding signal (z-score within array); higher = stronger binding", "conditions_in_all_cases": "glycan notation: IUPAC condensed, linker removed", "key": {"Fuc(a1-2)Gal(b1-3)GalNAc": {"target": "Fuc(a1-2)Gal(b1-3)GalNAc", "how_it_was_run": "(§1)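 Columns mapping to the same glycan were averaged after glycan names were converted to IUPAC-condensed notation. The data come from 3228 arrays in the Consortium for Functional Glycomics database, limited to those with an available protein sequence. Binding is reported as a within-array Z-score averaged across arrays of one protein sequence and across linkers.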"}, "[1]": {"target": "Fuc(a1-2)Gal(b1-3)GlcNAc(b1-3)[Fuc(a1-3)[Gal(b1-4)]GlcNAc(b1-6)]Gal(b1-4)Glc", "how_it_was_run": "as §1"}, "[2]": {"target": "Fuc(a1-2)Gal(b1-3)[Fuc(a1-4)]GlcNAc(b1-2)Man(a1-3)[Fuc(a1-2)Gal(b1-3)[Fuc(a1-4)]GlcNAc(b1-2)Man(a1-6)]Man(b1-4)GlcNAc(b1-4)GlcNAc", "how_it_was_run": "as §1"}, "[3]": {"target": "Fuc(a1-2)Gal(b1-3)[Fuc(a1-4)]GlcNAc(b1-3)[Gal(b1-4)GlcNAc(b1-6)]Gal(b1-4)Glc", "how_it_was_run": "as §1"}, "Fuc(a1-2)Gal(b1-4)Glc": {"target": "Fuc(a1-2)Gal(b1-4)Glc", "how_it_was_run": "as §1"}, "[4]": {"target": "Fuc(a1-2)Gal(b1-4)[Fuc(a1-3)]GlcNAc(b1-2)Man(a1-3)[Fuc(a1-2)Gal(b1-4)[Fuc(a1-3)]GlcNAc(b1-2)Man(a1-6)]Man(b1-4)GlcNAc(b1-4)GlcNAc", "how_it_was_run": "as §1"}, "[5]": {"target": "Fuc(a1-2)[Gal(a1-3)]Gal(b1-4)GlcNAc", "how_it_was_run": "as §1"}, "[6]": {"target": "Fuc(a1-2)[GalNAc(a1-3)]Gal(b1-3)GlcNAc(b1-2)Man(a1-3)[Fuc(a1-2)[GalNAc(a1-3)]Gal(b1-3)GlcNAc(b1-2)Man(a1-6)]Man(b1-4)GlcNAc(b1-4)GlcNAc", "how_it_was_run": "as §1"}, "[7]": {"target": "Fuc(a1-2)[GalNAc(a1-3)]Gal(b1-4)GlcNAc(b1-3)Gal(b1-4)GlcNAc", "how_it_was_run": "as §1"}, "[8]": {"target": "Fuc(a1-2)[GalNAc(a1-4)]Gal(b1-4)GlcNAc", "how_it_was_run": "as §1"}, "[9]": {"target": "Fuc(a1-3)[Gal(b1-4)]GlcNAc(b1-3)GalNAc", "how_it_was_run": "as §1"}, "Gal(a1-3)Gal(b1-4)GlcNAc": {"target": "Gal(a1-3)Gal(b1-4)GlcNAc", "how_it_was_run": "as §1"}, "[10]": {"target": "Gal(a1-3)Gal(b1-4)[Fuc(a1-3)]GlcNAc(b1-2)Man(a1-3)[Gal(a1-3)Gal(b1-4)[Fuc(a1-3)]GlcNAc(b1-2)Man(a1-6)]Man(b1-4)GlcNAc(b1-4)GlcNAc", "how_it_was_run": "as §1"}, "Gal(a1-3)GalNAc": {"target": "Gal(a1-3)GalNAc", "how_it_was_run": "as §1"}, "[11]": {"target": "Gal(a1-4)Gal(b1-3)GlcNAc(b1-2)Man(a1-3)[Gal(a1-4)Gal(b1-3)GlcNAc(b1-2)Man(a1-6)]Man(b1-4)GlcNAc(b1-4)GlcNAc", "how_it_was_run": "as §1"}, "[12]": {"target": "Gal(b1-3)GlcNAc(b1-2)Man(a1-3)[Gal(b1-3)GlcNAc(b1-2)Man(a1-6)]Man(b1-4)GlcNAc(b1-4)GlcNAc", "how_it_was_run": "as §1"}, "[13]": {"target": "Gal(b1-3)GlcNAc(b1-3)Gal(b1-4)GlcNAc(b1-6)[Gal(b1-3)GlcNAc(b1-3)]Gal(b1-4)Glc", "how_it_was_run": "as §1"}, "[14]": {"target": "Gal(b1-3)[Fuc(a1-4)]GlcNAc(b1-3)Gal(b1-4)GlcNAc", "how_it_was_run": "as §1"}, "Gal(b1-4)Glc6S": {"target": "Gal(b1-4)Glc6S", "how_it_was_run": "as §1"}, "[15]": {"target": "Gal(b1-4)GlcNAc(b1-3)Gal(b1-4)GlcNAc", "how_it_was_run": "as §1"}, "[16]": {"target": "Gal(b1-4)GlcNAc(b1-3)[Gal(b1-4)GlcNAc(b1-6)]GalNAc", "how_it_was_run": "as §1"}, "[17]": {"target": "GalNAc(b1-3)Gal(a1-6)Gal(b1-4)Glc", "how_it_was_run": "as §1"}, "[18]": {"target": "GlcNAc(b1-2)Man(a1-3)[GlcNAc(b1-2)Man(a1-6)]Man(b1-4)GlcNAc(b1-4)GlcNAc", "how_it_was_run": "as §1"}, "GlcNAc(b1-3)Man": {"target": "GlcNAc(b1-3)Man", "how_it_was_run": "as §1"}, "Kdn(a2-3)Gal(b1-4)Glc": {"target": "Kdn(a2-3)Gal(b1-4)Glc", "how_it_was_run": "as §1"}, "[19]": {"target": "Man(a1-2)Man(a1-3)[Man(a1-2)Man(a1-6)]Man", "how_it_was_run": "as §1"}, "Man(a1-3)[Man(a1-6)]Man": {"target": "Man(a1-3)[Man(a1-6)]Man", "how_it_was_run": "as §1"}, "[20]": {"target": "Neu5Ac(a2-3)Gal(b1-3)GalNAc(b1-4)[Neu5Ac(a2-3)]Gal(b1-4)Glc", "how_it_was_run": "as §1"}, "Neu5Ac(a2-3)Gal(b1-4)Glc": {"target": "Neu5Ac(a2-3)Gal(b1-4)Glc", "how_it_was_run": "as §1"}, "[21]": {"target": "Neu5Ac(a2-3)Gal(b1-4)GlcNAc(b1-3)Gal(b1-4)GlcNAc", "how_it_was_run": "as §1"}, "[22]": {"target": "Neu5Ac(a2-3)Gal(b1-4)[Fuc(a1-3)]GlcNAc(b1-3)GalNAc", "how_it_was_run": "as §1"}, "[23]": {"target": "Neu5Ac(a2-3)Gal(b1-4)[Fuc(a1-3)]GlcNAc(b1-6)[Gal(b1-3)]GalNAc", "how_it_was_run": "as §1"}, "[24]": {"target": "Neu5Ac(a2-3)Gal(b1-4)[Fuc(a1-3)]GlcNAc(b1-6)[Neu5Ac(a2-3)Gal(b1-3)]GalNAc", "how_it_was_run": "as §1"}, "[25]": {"target": "Neu5Ac(a2-3)GalNAc(b1-4)GlcNAc", "how_it_was_run": "as §1"}, "[26]": {"target": "Neu5Ac(a2-3)[Neu5Ac(a2-6)]GalNAc", "how_it_was_run": "as §1"}, "[27]": {"target": "Neu5Ac(a2-6)Gal(b1-4)GlcNAc", "how_it_was_run": "as §1"}, "[28]": {"target": "Neu5Ac(a2-6)Gal(b1-4)GlcNAc(b1-3)Gal(b1-4)GlcNAc(b1-3)Gal(b1-4)GlcNAc", "how_it_was_run": "as §1"}, "[29]": {"target": "Neu5Ac(a2-8)Neu5Ac(a2-3)[GalNAc(b1-4)]Gal(b1-4)Glc", "how_it_was_run": "as §1"}, "[30]": {"target": "Neu5Ac9Ac(a2-6)Gal(b1-4)GlcNAc", "how_it_was_run": "as §1"}, "[31]": {"target": "Neu5Gc(a2-6)Gal(b1-4)GlcNAc", "how_it_was_run": "as §1"}}, "note": "The sample as a whole holds a higher share of the strongest signals than the screen did.", "data": [{"binder": "B1", "values": [{"measurement": "glycan array binding signal (z-score)", "setting": "Fuc(a1-2)Gal(b1-3)GalNAc", "result": -0.359}, {"measurement": "glycan array binding signal (z-score)", "setting": "[1]", "result": 0.235}, {"measurement": "glycan array binding signal (z-score)", "setting": "[2]", "result": 6.32}, {"measurement": "glycan array binding signal (z-score)", "setting": "[3]", "result": 0.4}, {"measurement": "glycan array binding signal (z-score)", "setting": "Fuc(a1-2)Gal(b1-4)Glc", "result": -0.397}, {"measurement": "glycan array binding signal (z-score)", "setting": "[4]", "result": 2.31}, {"measurement": "glycan array binding signal (z-score)", "setting": "[5]", "result": 0.112}, {"measurement": "glycan array binding signal (z-score)", "setting": "[6]", "result": -0.473}, {"measurement": "glycan array binding signal (z-score)", "setting": "[7]", "result": -0.084}, {"measurement": "glycan array binding signal (z-score)", "setting": "[8]", "result": -0.046}, {"measurement": "glycan array binding signal (z-score)", "setting": "[9]", "result": 2.86}, {"measurement": "glycan array binding signal (z-score)", "setting": "Gal(a1-3)Gal(b1-4)GlcNAc", "result": -0.223}, {"measurement": "glycan array binding signal (z-score)", "setting": "[10]", "result": 4.74}, {"measurement": "glycan array binding signal (z-score)", "setting": "Gal(a1-3)GalNAc", "result": -0.176}, {"measurement": "glycan array binding signal (z-score)", "setting": "[11]", "result": -0.051}, {"measurement": "glycan array binding signal (z-score)", "setting": "[12]", "result": 0.157}, {"measurement": "glycan array binding signal (z-score)", "setting": "[13]", "result": 0.551}, {"measurement": "glycan array binding signal (z-score)", "setting": "[14]", "result": -0.077}, {"measurement": "glycan array binding signal (z-score)", "setting": "Gal(b1-4)Glc6S", "result": -0.304}, {"measurement": "glycan array binding signal (z-score)", "setting": "[15]", "result": 0.013}, {"measurement": "glycan array binding signal (z-score)", "setting": "[16]", "result": -0.475}, {"measurement": "glycan array binding signal (z-score)", "setting": "[17]", "result": -0.162}, {"measurement": "glycan array binding signal (z-score)", "setting": "[18]", "result": -0.352}, {"measurement": "glycan array binding signal (z-score)", "setting": "GlcNAc(b1-3)Man", "result": 0.13}, {"measurement": "glycan array binding signal (z-score)", "setting": "Kdn(a2-3)Gal(b1-4)Glc", "result": 0.107}, {"measurement": "glycan array binding signal (z-score)", "setting": "[19]", "result": -0.088}, {"measurement": "glycan array binding signal (z-score)", "setting": "Man(a1-3)[Man(a1-6)]Man", "result": 0.34}, {"measurement": "glycan array binding signal (z-score)", "setting": "[20]", "result": -0.184}, {"measurement": "glycan array binding signal (z-score)", "setting": "Neu5Ac(a2-3)Gal(b1-4)Glc", "result": -0.168}, {"measurement": "glycan array binding signal (z-score)", "setting": "[21]", "result": -0.053}, {"measurement": "glycan array binding signal (z-score)", "setting": "[22]", "result": 16}, {"measurement": "glycan array binding signal (z-score)", "setting": "[23]", "result": 3.05}, {"measurement": "glycan array binding signal (z-score)", "setting": "[24]", "result": 2.02}, {"measurement": "glycan array binding signal (z-score)", "setting": "[25]", "result": -0.469}, {"measurement": "glycan array binding signal (z-score)", "setting": "[26]", "result": -0.226}, {"measurement": "glycan array binding signal (z-score)", "setting": "[27]", "result": -0.372}, {"measurement": "glycan array binding signal (z-score)", "setting": "[28]", "result": -0.049}, {"measurement": "glycan array binding signal (z-score)", "setting": "[29]", "result": 2.27}, {"measurement": "glycan array binding signal (z-score)", "setting": "[30]", "result": 0.292}, {"measurement": "glycan array binding signal (z-score)", "setting": "[31]", "result": -0.387}]}]}
